The text below walks through data of PubChem BioAssay (NCI).

This is part of a sample that, as a whole, favours compounds with a hit. Of some 83,000 tested, about 20% had one in any assay.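 In brief: 96-well plates, 48 h treatment, single concentration, percent growth endpoint.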 Active and inactive are the calls of the source. How the source made its calls: active means growth percent below 10; inactive means the rest.

This assay has as its system SR leukemia. The assay can be described thus: NCI-60 one-dose screen, 48 h (100 = growth as untreated, 0 = no growth, -100 = all killed). Particulars: 10 µM unless noted.
For the compound `N/C(=N\C(N)=N\c1nc2ccccc2s1)c1cccc(Cl)c1`, the growth was 16.6% (inactive).
As for `CCOC(=O)[C@@H](C)C[C@H](Cc1ccccc1)NC(=O)c1csc([C@@H](C[C@H](C(C)C)N(C)C(=O)[C@@H](NC(=O)[C@H]2C[C@H](O[Si](C)(C)C(C)(C)C)CCN2C)C(C)C)OC(C)=O)n1`, the figure is -13.9% [9.25 µM] (active); as for `COC(=O)/C=C1\S/C(=N\NC(=O)c2cc3ccc2/C=C\c2ccc(cc2)/C=C\3)N(c2ccccc2)C1=O`, -15.6% (active); as for `NNC(=O)c1ccc(-n2nc(-c3ccccc3)c3ccccc32)cc1`, 83.5% (inactive).
In the case of `NC(=NCCCOc1ccc(F)cc1)Nc1ccc(I)cc1`, the growth was 58% (inactive).
As to `N#CC1C(C#N)C(C(=O)c2ccc(Br)cc2)N2c3ccccc3C=CC12` (stereo not drawn), the growth is 34.9% (inactive).
Take `CCN1C(=O)/C(=C/C(=O)OC)S/C1=N\NC(=O)c1cc2ccc1/C=C\c1ccc(cc1)/C=C\2`: the growth is -13.4% (active).
`COc1ccccc1/C=C1\Oc2cc(OCCN3CCCC3)ccc2C1=O`: the growth was -8.89% (active).
As to `Cc1cc2nc3c4ccc(Br)cc4n(CCN(C)C)c3nc2cc1C`, the growth was -2.61% (active).
As to `C/C(=N\Nc1cc(C)nc2ccc(Br)cc12)c1ccc([N+](=O)[O-])cc1`, the growth is 1.78% (active).
As for `COc1cc(C2C3CC4CCCC[C@H]4N3[C@@]3(C(=O)Nc4cc(Cl)ccc43)C2C(=O)c2nc3ccccc3[nH]2)cc(OC)c1OC` (stereo partly drawn), the growth is 38.3% (inactive).
On to `O=C1OC(Cc2ccccc2)C1c1ccccc1` (stereo not drawn), for which the growth was 104% (inactive).
For `CC(Oc1ccc(C(=O)O)cc1C(F)(F)F)c1ccc(Oc2ccccc2)cn1` (stereo not drawn), the growth was 71.7% (inactive).
As for `CC(Sc1nc2ccccc2c(=O)n1CCc1ccc(S(N)(=O)=O)cc1)C(=O)Nc1ccc(Cl)cc1` (stereo not drawn), the figure is 77.4% (inactive); as for `CC1=CCC(OC(=O)C(C)(O)CCC(O)(C(=O)OC2(C)C=CC(O)(C(C)C)CC2)C(C)C)(C(C)C)CC1` (stereo not drawn), 103% (inactive); as for `ClC1=C(Br)C(Br)(Br)C(=C(Br)Br)C1(Br)Br`, 44% (inactive).
As for `C=C1C(=O)O[C@H]2[C@H]1CC/C(CNC(=O)C(C)c1ccc(CC(C)C)cc1)=C\CC[C@@]1(C)O[C@@H]21` (stereo partly drawn), the growth was 8.13% (active).
As for `CCCCCN1C=C/C(=C\C(=O)N2CCCc3ccccc32)c2ccccc21`, the figure is 61.6% (inactive); as for `N#Cc1cc(-c2nc3ccccc3s2)c(=O)n(NS(=O)(=O)c2ccccc2)c1N`, 108% (inactive); as for `CCCOc1ccc(/C=N/Nc2cc(C)nc3ccc(Cl)cc23)cc1`, -35.5% (active).
With `Cc1cccc(NC(=O)Nc2ccc(-n3cnc4cc(-c5ccc(O)cc5)ccc43)cc2)c1`, the growth is 19.7% (inactive).
For `O=c1c2c(c(=O)n1O)c1c3ccc[nH]c3nc1c1nc3[nH]cccc3c12`, the growth was 32.2% (inactive).
Take `O=C(CNCCN1CCOCC1)N1c2cccc3cccc(c23)N(C(=O)CNCCN2CCOCC2)C1c1cn(-c2ccccc2)nc1-c1cccc([N+](=O)[O-])c1`: the growth is -19.4% (active).
Turning to `O=Cc1cc2ccccc2nc1Oc1ccc(C(F)(F)F)cc1`, the growth is 23.6% (inactive).
With `COc1ccc(C(=O)/C=C/c2cc3ccccc3n3nnnc23)cc1`, the growth is 92.3% (inactive).
Consider `CN1CCN(C(=O)[C@]23CCC(C)(C)C[C@H]2C2=CC[C@@H]4[C@@]5(C)C/C(=C/c6cccnc6)C(=O)C(C)(C)[C@@H]5CC[C@@]4(C)[C@]2(C)CC3)CC1`, for which the growth was 15.5% (inactive).
As for `CCN(CC)c1ccc(/C=N/NC(=O)CSc2nc3ccccc3c(=O)n2CCc2ccc(S(N)(=O)=O)cc2)c(O)c1`, the growth is 13.8% (inactive).
As to `CCCCCCNC(=O)Nc1ccc2cc3ccc(NC(=O)NCCCCCC)cc3nc2c1`, the growth was -33% (active).
With `CCNC(=O)Oc1ccc(/C(=C(\C)c2ccccc2)c2ccc(OCCN(CC)CC)cc2)cc1`, the growth is 26.1% (inactive).
Turning to `CC/C(=C\c1ccc(OC)cc1)C(=O)c1ccc(OC)cc1`, the growth was 108% (inactive).
Regarding `CCc1ccc(CNc2ccc(N3CCOCC3)c(C(=O)O)c2)cc1`, the growth is 104% (inactive).
With `Cc1ccc(NS(=O)(=O)c2ccc(-c3cnc(C4CC4)o3)cc2)cc1C(F)(F)F`, the growth was 28.6% (inactive).
Regarding `C/C(=N\NC(=O)CSc1nc2ccccc2c(=O)n1CCc1ccc(S(N)(=O)=O)cc1)c1ccccn1`, the growth was 22.8% (inactive).
In the case of `C=C(CBr)[C@@H]1CC[C@]2(COC(C)=O)CC[C@]3(C)[C@H](CC[C@@H]4[C@@]5(C)CCCNC(C)(C)[C@@H]5CC[C@]43C)[C@@H]12`, the growth is 10% (inactive).
`COc1ccc(C(=O)Nc2cccc(C3CCc4c(cc(OC)c(OC)c4OC)O3)c2)cc1` (stereo not drawn): the growth was 21.6% (inactive).
`N=C(N)c1ccc(OCCCCCCCCCCOc2ccc(C(=N)N)cc2)cc1`: the growth was -60.4% (active).
For the compound `COc1cc2nc(-c3ccc(Cl)cc3)cc(OCCCN3CCOCC3)c2cc1OC`, the growth was 12.9% (inactive).
`Brc1ccc2[nH]cc(-c3cncn3CCc3ccccc3)c2c1`: the growth is 40.7% (inactive).
